Several values for one entry are separate records, joined by “and”; a condition that tells them apart may be missing. Identical values can stand only once. Records with an inconclusive call do not appear. Activity calls are given as the source filed them. The call rests on the fitted dose curve; in most records, active means well fitted inhibition curve with a large enough effect; inconclusive means small, poorly fitted or top-dose-only effect; inactive means flat fitted curve, though single readings scatter. Starred links: 1 amine or outer side, 2 acyl side, 3 side chain; linkers in the order of their positions; H or OH if unused. Positions of bridges follow the written chain, without caps; N, C: chain ends. Non-standard residues stand in square brackets, D forms with d. Residues, ends and D or L forms follow the SMILES beside them. Chains are numbered I, II in the order given. ξ: configuration not given here. *: point of attachment. Actinocin(9to1) = Cc1c2oc3c(C)ccc(C(=O)[*:1])c3nc-2c(C(=O)[*:2])c(N)c1=O; Octanoyl(6-Me) = CCC(C)CCCCC(=O)*; ξThr(3R) = C[C@@H](O)C(N)C(=O)O; NMeV = CN[CH](C(=O)O)C(C)C; dDab = NCC[C@@H](N)C(=O)O; Dab = NCC[C@H](N)C(=O)O; Sar = CNCC(=O)O
On the % scale 0 is the no-effect control and ±100 the full control effect; potency means the concentration at half of the fitted maximal effect.

In this experiment the test system is KB-3-1. Put plainly: Cytotoxic Profiling of Annotated Libraries Using Quantitative High-Throughput Screening (AID 1296008). Further: nearly all actives have a fitted effect of over 60% in size. The settings on record: Five cell lines viability, CellTiter-Glo ATP luminescence, 48-72 h; max response: stronger effect = lower value. The method in brief: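 Compounds were pin-transferred onto cells and incubated 48 or 72 hr at 37 degree Celsius, 95% humidity. CellTiter-Glo was added, plates sat 10 min at room temperature, then ATP-coupled luminescence was imaged as the viability read-out.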
For `COc1ccc(C[C@@H](C)[C@@H](C)Cc2ccc(OC)c(OC)c2)cc1OC`, the Potency is 2.96 µM (active).
Consider `CC(=O)[C@]1(O)Cc2c(O)c3c(c(O)c2[C@@H](O[C@H]2C[C@H](N)[C@@H](O)[C@H](C)O2)C1)C(=O)c1ccccc1C3=O`, for which the Potency was 0.469 µM (active).
`CC(C)(O)[C@H]1CC[C@@](C)([C@H]2[C@@H](O)C[C@@]3(C)[C@@H]4C[C@H](O[C@@H]5O[C@H](CO)[C@@H](O)[C@H](O)[C@@H]5O)[C@H]5C(C)(C)[C@@H](O[C@@H]6OC[C@@H](O)[C@H](O)[C@@H]6O)CC[C@@]56C[C@@]46CC[C@]23C)O1`: the max response was 2.16% (inactive).
The same measure, in the same setting: then `COC1=C(OC)C(=O)C(CC=C(C)CCC=C(C)CCC=C(C)CCC=C(C)CCC=C(C)CCC=C(C)CCC=C(C)CCC=C(C)CCC=C(C)CCC=C(C)C)=C(C)C1=O`, with -1.17% (inactive); and `C[C@H](CCC(=O)O)[C@H]1CCC2C3C[C@H](O)[C@@H]4C[C@H](O)CC[C@]4(C)C3CC[C@@]21C` (some centres undefined), with 6.35% (inactive).
Still for that read-out and setting: then `CCOC(=O)C=C[C@H](C[C@@H]1CCNC1=O)NC(=O)[C@@H](CC(=O)[C@@H](NC(=O)c1cc(C)on1)C(C)C)Cc1ccc(F)cc1`, with 4.76% (inactive).
Take `CNC(=O)c1ccc(Nc2cc(Nc3ccccc3S(=O)(=O)C(C)C)c3cc[nH]c3n2)nc1`: the Potency is 1.32 µM (active).
For the compound `Cc1cnc(NC(=O)Nc2cc(Br)c(C)cc2OC[C@@H]2CNCCO2)cn1`, the max response was -6.69% (inactive).
The same measure, in the same setting: then `C=C1CCC2[C@](C)(CO)C(O)CC[C@]2(C)C1CC=C1C(=O)OCC1O` (some centres undefined), with 8.99% (inactive).
`CC(C)N(CC[C@H](c1ccccc1)c1cc(CO)ccc1O)C(C)C`: the result was inactive.
Turning to `FC(F)c1nc2ccccc2n1-c1nc(N2CCOCC2)nc(N2CCOCC2)n1`, the Potency was 2.59 µM (active).
For the compound `CON=C(C(=O)N[C@@H]1C(=O)N2C(C(=O)O)=C(CSC(=O)c3ccco3)CS[C@H]12)c1csc(N)n1`, the result was inactive.
Turning to `C[C@@H]1[C@H](C)CC[C@]2(C(=O)O)CC[C@]3(C)C(=CC[C@@H]4[C@@]5(C)C[C@@H](O)[C@H](O)[C@@](C)(CO)[C@H]5CC[C@]43C)[C@@H]12`, the compound was called inactive.
Consider `Nc1ccn(C2CO[C@H](CO)O2)c(=O)n1` (some centres undefined), for which the max response was 6.69% (inactive).
As to `O=C(CN1C(=O)C2(CCCC2)NC[C@H]1c1cc(F)cc(F)c1)Nc1ccc2c(c1)C[C@@]1(C2)C(=O)Nc2ncccc21`, the max response was 2.38% (inactive).
As for `Nc1nc(=O)n([C@H]2C[C@H](O)[C@@H](CO)O2)cc1F`, the Potency was 11.8 µM (active).
On to `CCC(C)CCCCC(=O)N[C@@H](CCN)C(=O)NC(C(=O)N[C@H](CCN)C(=O)N[C@@H]1CCNC(=O)C([C@@H](C)O)NC(=O)[C@@H](CCN)NC(=O)[C@@H](CCN)NC(=O)[C@@H](CC(C)C)NC(=O)[C@H](Cc2ccccc2)NC(=O)[C@H](CCN)NC1=O)[C@@H](C)O` (stereo partly drawn) ({Octanoyl(6-Me)}-[Dab][ξThr(3R)][dDab][dDab][Dab]F[dL][dDab][dDab][ξThr(3R)]; lactam 4-C), for which the max response is 0.786% (inactive).
Regarding `CN[C@H]1[C@@H](O)[C@@H]2O[C@@H]3O[C@H](C)CC(=O)[C@]3(O)O[C@@H]2[C@@H](NC)[C@H]1O`, the compound was classed as inactive.
`O=C1c2c(O)cccc2[C@@H]([C@@H]2O[C@H](CO)[C@@H](O)[C@H](O)[C@H]2O)c2cc(CO)cc(O)c21`: the result was inactive.
Same read-out and setting: then `CC(=O)N[C@@H]1[C@H](O[C@@H]2c3ccc(c(Cl)c3)Oc3cc4cc(c3O[C@H]3O[C@H](CO)[C@@H](O)[C@H](O)[C@H]3NC(=O)CCCCCCCC(C)C)Oc3ccc(cc3Cl)C[C@H]3NC(=O)[C@H](N)c5ccc(O)c(c5)Oc5cc(O)cc(c5)[C@H](NC3=O)C(=O)N[C@H]4C(=O)N[C@H]3C(=O)N[C@@H]2C(=O)N[C@@H](C(=O)O)c2cc(O)cc(O[C@H]4O[C@H](CO)[C@@H](O)[C@H](O)[C@H]4O)c2-c2cc3ccc2O)O[C@H](CO)[C@@H](O)[C@@H]1O`, with “inactive”.
With `O=c1ccn([C@@H]2O[C@H](CO)[C@H](O)[C@@H]2F)c(=O)[nH]1`, the max response was 5.55% (inactive).
In the case of `CON=C(C(=O)N[C@@H]1C(=O)N2C(C(=O)O)=C(Cn3ccc(=N)n3CCO)CS[C@H]12)c1csc(N)n1`, the compound was called inactive.
Take `O=C(C=Cc1ccc(CN(CCO)CCc2c[nH]c3ccccc23)cc1)NO`: the Potency is 0.264 µM (active).
Consider `C[C@H](NC(=O)C(C#N)=Cc1cccc(Br)n1)c1ccccc1`, for which the Potency was 4.69 µM (active).
In the case of `COc1cc([C@@H]2c3cc4c(cc3[C@@H](O[C@@H]3O[C@@H]5CO[C@@H](c6cccs6)O[C@@H]5[C@H](O)[C@@H]3O)[C@H]3COC(=O)[C@H]23)OCO4)cc(OC)c1O`, the Potency is 0.743 µM (active).
Same read-out and setting: then `C=CCNC1=C2C[C@@H](C)C[C@H](OC)[C@@H](O)[C@@H](C)C=C(C)[C@H](OC(N)=O)[C@@H](OC)C=CC=C(C)C(=O)NC(=CC1=O)C2=O`, with 0.105 µM (active).
Consider `CCOC(=O)N1CCN([N+]([O-])=NOc2ccc([N+](=O)[O-])cc2[N+](=O)[O-])CC1`, for which the compound was classed as inactive.
As to `COc1cccc2c1C(=O)c1c(O)c3c(c(O)c1C2=O)C[C@@](O)(C(C)=O)C[C@H]3O[C@H]1C[C@H](N)[C@H](O)[C@H](C)O1`, the Potency was 0.235 µM (active).
For the compound `C=CC1=C(C(=O)O)N2C(=O)[C@@H](NC(=O)C(=NO)c3csc(N)n3)[C@H]2SC1`, the max response is 4.36% (inactive).
Consider `O=C(O)CCCCCC(=O)NN=C1CCCC1`, for which the max response was 3.36% (inactive).
In the case of `Cc1ncc(-c2ccnc(Nc3ccc(S(C)(=O)=O)cc3)n2)n1C(C)C`, the Potency was 5.26 µM (active) and 5.17 µM (active).
On to `CC[C@H]1OC(=O)[C@H](C)[C@@H](O[C@H]2C[C@@](C)(OC)[C@@H](O)[C@H](C)O2)[C@H](C)[C@@H](O[C@@H]2O[C@H](C)C[C@H](N(C)C)[C@@H]2O)[C@](C)(OC)C[C@@H](C)C(=O)[C@H](C)[C@@H](O)[C@]1(C)O`, for which the max response was -5.56% (inactive).
Still for that read-out and setting: then `C=C(C)[C@@H]1CC[C@]2(C(=O)O)CC[C@]3(C)[C@H](CC[C@@H]4[C@@]5(C)CC[C@H](O)C(C)(C)[C@@H]5CC[C@]43C)[C@@H]12`, with -12.2% (inactive).
With `O=C(C=CC#Cc1cccc(NS(=O)(=O)c2ccccc2)c1)NO`, the Potency was 5.26 µM (active).
For `COC(=O)[C@H](CCCN=C(N)N)NS(=O)(=O)c1ccc(C)cc1`, the max response was -0.67% (inactive).
Turning to `Cc1c2oc3c(C)ccc(C(=O)NC4C(=O)NC(C(C)C)C(=O)N5CCCC5C(=O)N(C)CC(=O)N(C)C(C(C)C)C(=O)OC4C)c3nc-2c(C(=O)NC2C(=O)NC(C(C)C)C(=O)N3CCCC3C(=O)N(C)CC(=O)N(C)C(C(C)C)C(=O)OC2C)c(N)c1=O` (centres undefined) (I: TVP[Sar][NMeV] / II: TVP[Sar][NMeV]; ester I:1-I:C, II:1-II:C; linker I:N-II:N via Actinocin(9to1); configuration not given here), the Potency is 6.62e-05 µM (active).
Take `CC(=O)OC[C@@H]1O[C@@H](n2ccc(=O)[nH]c2=O)[C@H](OC(C)=O)[C@H]1OC(C)=O`: the max response was -0.144% (inactive).
With `NC(=O)Nc1cc(-c2ccc(CN3CCOCC3)cc2)sc1C(N)=O`, the Potency was 7.43 µM (active).
With `CC(=O)OCC(=O)[C@@]12N=C(C)O[C@H]1C[C@H]1[C@@H]3CCC4=CC(=O)C=C[C@]4(C)[C@@H]3[C@@H](O)C[C@@]12C`, the max response was 7.6% (inactive).

These data come from PubChem BioAssay (NCATS).
